# Data reported in PubChem BioAssay (NCATS).
# Results filed as inconclusive are left out. Entries that show only a call come without a potency. Activity calls are given as the source filed them. Unless noted, calls follow the shape of the dose curve; as a rule, active = well fitted curve in the direction sought with a large enough effect; inconclusive = small, poorly fitted or top-dose-only effect, or another doubt; inactive = no such curve, though single readings can be large; an effect the other way counts as inactive or inconclusive.
# Columns and labels:
# [1] = biological target: Cytochrome P450 3A4 (Homo sapiens) (UniProt P08684); test: qHTS Assay for Inhibitors and Substrates of Cytochrome P450 3A4 (AID 884); also: nearly all actives have a fitted effect of over 50% in size
# Sequence of Cytochrome P450 3A4 (Homo sapiens) (P08684 whole entry, looked up): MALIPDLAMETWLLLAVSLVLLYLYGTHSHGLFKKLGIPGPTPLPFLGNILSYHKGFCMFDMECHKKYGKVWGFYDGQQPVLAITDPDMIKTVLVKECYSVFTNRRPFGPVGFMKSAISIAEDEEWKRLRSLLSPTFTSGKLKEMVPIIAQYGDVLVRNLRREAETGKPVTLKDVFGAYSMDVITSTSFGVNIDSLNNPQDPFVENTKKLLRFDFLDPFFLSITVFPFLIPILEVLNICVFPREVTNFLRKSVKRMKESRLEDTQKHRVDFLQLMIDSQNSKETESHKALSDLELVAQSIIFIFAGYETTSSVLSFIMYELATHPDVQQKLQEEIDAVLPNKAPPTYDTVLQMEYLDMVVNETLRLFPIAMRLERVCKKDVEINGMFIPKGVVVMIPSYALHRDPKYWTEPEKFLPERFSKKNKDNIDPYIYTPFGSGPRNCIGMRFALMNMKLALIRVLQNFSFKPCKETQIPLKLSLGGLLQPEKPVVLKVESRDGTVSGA
# Outline: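 20 nM human CYP3A4 with 25 uM Luciferin-PPXE (at KM) in 200 mM KPO4, preincubated 10 min with compound; NADPH regeneration started a 60 min RT reaction. Luciferin detected by luminescence, normalized to 57 uM ketoconazole as full inhibition.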
# [2] = qHTS Assay for Lipid Storage Modulators (AID 1519; calls by dose curve); conditions: Drosophila S3 cells, BODIPY lipid droplet/cell ratio, laser cytometry, cells loaded with oleic acid
# Outline: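 Cells seeded at 5,000 per well were treated with compounds over a concentration series and loaded with oleic acid (400 uM, as added). Lipid droplet fluorescence (488 nm excitation, 500-530 nm channel) was read by laser-scanning cytometry and normalized to 20 uM Triacsin C.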
# [3] = biological target: Ubiquitin carboxyl-terminal hydrolase 1 (Homo sapiens) (UniProt O94782); test: Inhibitors of USP1/UAF1: Pilot qHTS (AID 504865);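 also: rhodamine fluorescence freed from ubiquitin-rhodamine substrate followed over time; top concentration of the series differs between compounds; nearly all actives have a fitted effect of over 35% in size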
# Sequence of Ubiquitin carboxyl-terminal hydrolase 1 (Homo sapiens) (O94782 whole entry, looked up): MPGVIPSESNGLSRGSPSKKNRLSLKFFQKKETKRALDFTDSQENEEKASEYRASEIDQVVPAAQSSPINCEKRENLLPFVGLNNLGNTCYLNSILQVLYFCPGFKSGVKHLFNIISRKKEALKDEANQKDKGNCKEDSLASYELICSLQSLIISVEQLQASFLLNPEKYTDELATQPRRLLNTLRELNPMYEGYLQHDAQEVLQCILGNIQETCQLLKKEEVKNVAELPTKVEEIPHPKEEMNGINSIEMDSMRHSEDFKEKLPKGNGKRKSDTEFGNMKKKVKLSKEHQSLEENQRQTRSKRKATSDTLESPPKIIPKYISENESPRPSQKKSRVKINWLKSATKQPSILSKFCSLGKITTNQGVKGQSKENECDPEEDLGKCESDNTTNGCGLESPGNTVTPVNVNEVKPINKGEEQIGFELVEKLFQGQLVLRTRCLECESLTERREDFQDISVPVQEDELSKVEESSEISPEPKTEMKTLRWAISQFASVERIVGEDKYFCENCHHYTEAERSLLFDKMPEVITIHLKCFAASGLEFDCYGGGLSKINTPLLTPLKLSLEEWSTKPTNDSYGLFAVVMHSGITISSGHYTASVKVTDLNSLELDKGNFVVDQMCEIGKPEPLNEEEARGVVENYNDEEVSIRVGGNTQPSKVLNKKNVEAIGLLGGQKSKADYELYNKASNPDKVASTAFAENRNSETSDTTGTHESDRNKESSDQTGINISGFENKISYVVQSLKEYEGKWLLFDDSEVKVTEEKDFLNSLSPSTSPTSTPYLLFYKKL
# Outline: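 Deubiquitinase activity followed as kinetic rhodamine fluorescence release from 150 nM Ub-Rho. 1 nM USP1/UAF1 with compound, after 15 min room-temperature preincubation, in HEPES pH 7.8 buffer containing TCEP, EDTA, BSA and Tween-20.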
# [4] = biological target: DNA dC->dU-editing enzyme APOBEC-3G (Homo sapiens) (UniProt Q9HC16); test: qHTS for inhibitors of Vif-A3G interactions: Validation (AID 588379)
# Sequence of DNA dC->dU-editing enzyme APOBEC-3G (Homo sapiens) (Q9HC16 whole entry, looked up): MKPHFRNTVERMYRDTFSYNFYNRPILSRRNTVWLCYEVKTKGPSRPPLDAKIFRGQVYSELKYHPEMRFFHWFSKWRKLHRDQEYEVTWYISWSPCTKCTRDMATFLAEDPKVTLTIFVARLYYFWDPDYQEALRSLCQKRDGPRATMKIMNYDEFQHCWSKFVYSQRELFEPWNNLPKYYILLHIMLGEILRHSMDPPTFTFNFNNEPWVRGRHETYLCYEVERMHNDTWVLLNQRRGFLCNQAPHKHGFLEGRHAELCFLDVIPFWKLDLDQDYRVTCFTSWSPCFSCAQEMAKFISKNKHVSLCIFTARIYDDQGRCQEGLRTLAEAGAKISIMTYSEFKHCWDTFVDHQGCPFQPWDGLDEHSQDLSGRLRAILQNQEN
# Outline: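 HeLa cells stably expressing Vif and A3G-eYFP, 700 cells/well, incubated overnight at 37 deg C, then exposed to compound overnight at 37 deg C. Inhibition of Vif-mediated degradation read as increased yellow fluorescence (Ex 488/Em 500-530) by laser-scanning cytometry.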
# [5] = biological target: ATP-dependent 6-phosphofructokinase (Trypanosoma brucei brucei) (UniProt O15648); test: qHTS Assay to Find Inhibitors of T. brucei phosphofructokinase: hit validation (AID 492961);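 also: luminescence reports ADP formed as PFK phosphorylates fructose-6-phosphate with ATP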
# Sequence of ATP-dependent 6-phosphofructokinase (Trypanosoma brucei brucei) (O15648 whole entry, looked up): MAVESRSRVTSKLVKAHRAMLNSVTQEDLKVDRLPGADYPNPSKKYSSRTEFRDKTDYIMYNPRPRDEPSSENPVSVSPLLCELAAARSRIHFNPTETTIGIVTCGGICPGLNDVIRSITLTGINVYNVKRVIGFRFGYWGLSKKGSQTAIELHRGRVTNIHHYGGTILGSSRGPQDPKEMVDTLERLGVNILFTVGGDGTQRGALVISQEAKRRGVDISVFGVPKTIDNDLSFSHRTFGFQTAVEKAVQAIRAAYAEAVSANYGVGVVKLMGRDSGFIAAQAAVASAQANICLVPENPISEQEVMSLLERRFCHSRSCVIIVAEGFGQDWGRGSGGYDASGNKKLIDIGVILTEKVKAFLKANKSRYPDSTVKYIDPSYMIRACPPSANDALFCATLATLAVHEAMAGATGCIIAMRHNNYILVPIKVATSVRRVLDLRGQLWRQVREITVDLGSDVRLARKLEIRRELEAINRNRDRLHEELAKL
# Outline: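 Reaction: 0.1 M triethanolamine pH 8.0, 5 mM MgCl2, F6P 0.5 mM, ATP 0.1 mM, PFK 1.25 nM, 45 min RT. Read-out: ADP-Glo luminescence. Analysis: concentration-response fits, classed by r2 and efficacy.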
# [6] = S16 Schwann cell viability assay (CellTiter-Glo assay) (AID 624031);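 also: native untransfected S16 rat Schwann cells; cellular ATP luminescence as a viability measure; nearly all actives have a fitted effect of over 70% in size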
# Outline: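 Cells were seeded at 500-750 per well in phenol red-free DMEM with 10% FBS and left overnight. Compounds or DMSO were pinned in, incubation ran 24 h at 37 °C/5% CO2, then CellTiter-Glo reagent was added and luminescence measured.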
Structure (SMILES),Potency [1],"activity change, negative = inhibition ([2]; at 57.5 µM (top of the series))",max response ([2]; measured here: cell count channel max response) [%],max response ([2]; measured here: lipid channel max response) [%],Potency [3],outcome [4],outcome [5],outcome [6]
O=C(CCc1ccc(O)cc1)c1c(O)cc(O)cc1O[C@@H]1O[C@H](CO)[C@@H](O)[C@H](O)[C@H]1O,inactive,9.34% (inactive),19.8,29.9,inactive,inactive,,
CC(C)n1c(/C=C/[C@H](O)C[C@H](O)CC(=O)O)c(-c2ccc(F)cc2)c2ccccc21,,,,,,,inactive,inactive
